Assay [1] is described as follows: Quantitative High-Throughput drug screen in 47 multiple myeloma cell lines against the NCATS MIPE library collection: XG6_PLB cell viability assay (AID 1919865). Further: nearly all actives have a fitted effect of over 40% in size. The essentials:
(§1)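 Plated at 500 cells per well, myeloma lines received MIPE 4.0 compounds by pin tool. Following 48 h culture at 37 °C, CellTiter-Glo luminescence gave viability relative to DMSO and media-only controls.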

A short description of assay [2]: Quantitative High-Throughput drug screen in 47 multiple myeloma cell lines against the NCATS MIPE library collection: XG1_PLB cell viability assay (AID 1919866). Further: nearly all actives have a fitted effect of over 35% in size. The essentials:
as §1

Assay [3] in a line: Quantitative High-Throughput drug screen in 47 multiple myeloma cell lines against the NCATS MIPE library collection: VP6_DJ cell viability assay (AID 1919867). Further: nearly all actives have a fitted effect of over 40% in size. The method in brief:
as §1

Assay [4] can be described thus: Quantitative High-Throughput drug screen in 47 multiple myeloma cell lines against the NCATS MIPE library collection: UTMC2_PLB cell viability assay (AID 1919868). Further: nearly all actives have a fitted effect of over 55% in size.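 On viability (% of DMSO control): 100% = DMSO-only wells and 0% = media-only wells without cells.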 The following applies: CellTiter-Glo ATP luminescence, 48 h; viability (% of DMSO control): at 45.8 µM (top of the series). The method in brief:
as §1
(In general: Cellular ATP, detected with luciferase, serves as a proxy for viable cell number.)

Assay [5] can be described thus: Quantitative High-Throughput drug screen in 47 multiple myeloma cell lines against the NCATS MIPE library collection: PE2_PLB cell viability assay (AID 1919869). Further: nearly all actives have a fitted effect of over 35% in size. The essentials:
as §1

A short description of assay [6]: Quantitative High-Throughput drug screen in 47 multiple myeloma cell lines against the NCATS MIPE library collection: PCM6_Riken cell viability assay (AID 1919870). Further: nearly all actives have a fitted effect of over 30% in size. The essentials:
as §1

The nature of assay [7]: Quantitative High-Throughput drug screen in 47 multiple myeloma cell lines against the NCATS MIPE library collection: RPMI8226_ATCC cell viability assay (AID 1919871). Further: nearly all actives have a fitted effect of over 30% in size. The method in brief:
as §1

Assay [8] in a line: Quantitative High-Throughput drug screen in 47 multiple myeloma cell lines against the NCATS MIPE library collection: OPM2_DSMZ cell viability assay (AID 1919872). Further: nearly all actives have a fitted effect of over 30% in size. The method in brief: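 Viability readout: CellTiter-Glo luminescence following 5 min room-temperature incubation with reagent. Prior exposure: 48 h, 37C, humidified 5% CO2, 500 cells per well.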
The nature of assay [9]: Quantitative High-Throughput drug screen in 47 multiple myeloma cell lines against the NCATS MIPE library collection: KMS11_JCRBsus cell viability assay (AID 1919873). Further: nearly all actives have a fitted effect of over 50% in size. The method in brief:
as §1

The nature of assay [10]: Quantitative High-Throughput drug screen in 47 multiple myeloma cell lines against the NCATS MIPE library collection: KMS28BM_JCRB cell viability assay (AID 1919874). Further: nearly all actives have a fitted effect of over 35% in size. The essentials:
as §1

Records with an inconclusive call do not appear. Activity calls are given as the source filed them. The call rests on the fitted dose curve; in most records, active means well fitted cell-killing curve with a large enough effect; inconclusive means small, poorly fitted or top-dose-only effect, or effect the other way; inactive means no such curve, though single readings can be large or run the other way.
Potency means the concentration at half of the fitted maximal effect.

In the case of `COc1cc2ncnc(Nc3ccc(F)c(Cl)c3)c2cc1OCCCN1CCOCC1`, the Potency in assay [1] is 0.0762 µM (active); in assay [2], 3.03 µM (active); in [3], 6.79 µM (active); in [4], 17.1 µM (active); in [5], 13.6 µM (active); in assay [6], 6.05 µM (active). The Potency in [7] was 42.9 µM (active); in assay [8], 54 µM (active); in [9] it was 21.5 µM (active).
On to `COc1cc2ncnc(-n3nc(-c4ccccn4)nc3N)c2cc1OC`, for which the Potency is 1.05 µM (active) in assay [1]; 5.9 µM (active) in assay [2]; 6.62 µM (active) in assay [3]; 3.72 µM (active) in assay [5]; 4.69 µM (active) in [6]. Also, the Potency result in [8], in assay [9] and in assay [10] was “inactive” throughout.
For the compound `CC=CC(=O)N(CC)c1ccccc1C`, the Potency is 23.5 µM (active) in assay [1], 26.4 µM (active) in assay [2], 29.6 µM (active) in assay [3] and 3.72 µM (active) in assay [7]. Moreover, the Potency result in assay [4], in assay [5], in [8], in assay [9] and in [10] was “inactive” throughout.
For `NC(CO)(CO)CCc1ccc(Sc2cccc(OCc3ccccc3)c2)cc1Cl`, the Potency in [1] was 20.9 µM (active); in [2], 16.6 µM (active); in assay [3], 8.33 µM (active); in assay [5], 13.2 µM (active); in assay [6] it was 14.8 µM (active); in [7] it was 23.5 µM (active). In addition, the Potency in assay [8] is 23.5 µM (active); in [9] it was 7.43 µM (active); in assay [10], 11.8 µM (active).
Consider `COC1CCC(N(C(=O)C2CCC(C)CC2)c2cc(C3=CCCCC3)sc2C(=O)O)CC1` (stereo not given), for which the Potency in assay [1] was 23.5 µM (active); in assay [2] it was 20.9 µM (active); in [3] it was 14.8 µM (active); in assay [5], 23.5 µM (active). Moreover, in [4], the viability (% of DMSO control) was 89.9% (active). In addition, the Potency entry in [7], in assay [8] and in assay [10] was “inactive” in each case.
In the case of `Cc1nc(N)sc1-c1ccnc(Nc2ccc(N3CCOCC3)cc2)n1`, the Potency in assay [1] is 4.69 µM (active); in [2] it was 2.64 µM (active); in assay [3], 3.32 µM (active); in assay [5], 3.32 µM (active); in assay [6], 6.62 µM (active); in assay [7], 11.8 µM (active). In addition, the Potency was 11.8 µM (active) in [8], 7.43 µM (active) in [9] and 16.6 µM (active) in assay [10].
`C=C1C(=O)[C@@]23C(CC[C@@H]1[C@H]2O)[C@@]12CO[C@]3(O)[C@@H](O)[C@@H]1C(C)(C)CC[C@@H]2O` (stereo not given in full): the Potency in assay [1] is 1.48 µM (active); in assay [2], 2.96 µM (active); in assay [3], 2.96 µM (active); in [4], 8.33 µM (active); in assay [5], 1.18 µM (active); in [6], 1.66 µM (active). The Potency in assay [7] was 11.8 µM (active); in assay [8], 7.43 µM (active); in [9] it was 2.96 µM (active); in assay [10] it was 2.35 µM (active).
Turning to `COCCOc1nc(-c2ccc(Cl)c(Cl)c2)n(-c2ccc(NC(=O)CCl)cc2)n1`, the Potency in assay [1] is 14.8 µM (active); in [2], 16.6 µM (active); in assay [3], 20.9 µM (active); in [4], 20.9 µM (active); in assay [5], 18.7 µM (active); in [6], 16.6 µM (active). Besides, the results for the Potency in [7] and in [10] were 20.9 µM (active) and 16.6 µM (active), respectively. Also, the Potency entry in [8] is “inactive”.
For `CC1(C)S[C@H]2[C@H](NC(=O)[C@@H](N)c3ccc(O)cc3)C(=O)N2[C@@H]1C(=O)O`, the Potency was 2.64 µM (active) in [1]; 1.32 µM (active) in assay [2]; 0.0743 µM (active) in assay [3]; 1.87 µM (active) in [6]; 18.7 µM (active) in [9]; 5.9 µM (active) in [10]. Also, the Potency entry in assay [5] and in assay [8] was “inactive” each time.
`NS(=O)(=O)c1cccc2c1C(=O)c1cccc(O)c1C2=O`: the Potency is 0.372 µM (active) in assay [1]; 0.264 µM (active) in assay [2]; 0.662 µM (active) in assay [3]; 0.372 µM (active) in assay [4]; 0.187 µM (active) in assay [5]; 0.469 µM (active) in assay [6]. The Potency was 0.833 µM (active) in [7], 2.64 µM (active) in assay [8], 0.105 µM (active) in [9] and 0.469 µM (active) in assay [10].
With `c1ccc2c(Cc3c[nH]c4ccccc34)c[nH]c2c1`, the Potency was 0.662 µM (active) in assay [1]; 1.18 µM (active) in assay [2]; 4.18 µM (active) in [3]; 2.96 µM (active) in assay [5]; 4.69 µM (active) in [6]; 26.4 µM (active) in [8]. The Potency was 23.5 µM (active) in assay [9] and 18.7 µM (active) in assay [10]. The Potency entry in [4] is “inactive”.
Turning to `O=C(Nc1ccccc1-c1cn2c(CN3CCNCC3)csc2n1)c1cnc2ccccc2n1`, the Potency in assay [1] is 9.35 µM (active); in assay [2], 7.43 µM (active); in assay [3], 9.35 µM (active); in assay [5] it was 8.33 µM (active); in assay [6], 10.5 µM (active); in assay [7] it was 20.9 µM (active). Further, the results for the Potency in [8] and in assay [9] were 23.5 µM (active) and 8.33 µM (active), respectively.
On to `COc1ccc(C2Sc3ccccc3N(CCN(C)C)C(=O)C2OC(C)=O)cc1` (stereo not given), for which the Potency entry in assay [1], in [2], in assay [3], in assay [5], in [6] and in assay [7] was “inactive” in each case. In addition, the Potency entry in assay [8], in [9] and in [10] was “inactive” throughout.
Consider `CS(=O)c1ccc(-c2nc(-c3ccc(F)cc3)c(-c3ccncc3)[nH]2)cc1` (stereo not given), for which the Potency in [1] is 42.9 µM (active); in assay [2] it was 38.2 µM (active); in assay [3], 7.62 µM (active); in assay [4], 34 µM (active); in assay [5], 30.3 µM (active).
For `CCc1ccc(OCc2ccccc2C(=O)Nc2ccc3nc(C)cc(N)c3c2)cc1`, the Potency is 1.05 µM (active) in assay [1]; 1.48 µM (active) in [2]; 1.32 µM (active) in assay [3]; 3.32 µM (active) in [4]; 2.35 µM (active) in assay [5]; 1.18 µM (active) in assay [6]. Also, the Potency in assay [7] was 6.62 µM (active); in assay [8] it was 9.35 µM (active); in assay [9], 1.48 µM (active); in assay [10] it was 1.18 µM (active).

These data come from PubChem BioAssay (NCATS).
